Measured values: PubChem BioAssay (NCATS)
Inconclusive results are not listed. The source made the active and inactive calls. Calls come from the whole dose curve; as a rule, active = well fitted curve in the direction sought with a large enough effect; inconclusive = small, poorly fitted or top-dose-only effect, or another doubt; inactive = no such curve, though single readings can be large; an effect the other way counts as inactive or inconclusive.

These molecules were tested against Aldehyde dehydrogenase, mitochondrial (Homo sapiens) (UniProt P05091) (assay: qHTS for Inhibitors of the Aldehyde Dehydrogenase Family (ALDH2) Primary screen (AID 2061308;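 note: plate controls were vehicle for no effect and reference inhibitor for full effect; nearly all actives have a fitted effect of over 55% in size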)). Settings: ALDH2 enzyme inhibition qHTS, 1536-well; series mostly up to 56 µM; activity change, negative = inhibition: at the top concentration.

| SMILES | activity change, negative = inhibition |
| --- | --- |
| Cc1noc(C)c1-c1ccc2ncnc(NCc3ccc(-c4ccccc4)cc3)c2c1 | 6.05% (inactive) |
| FC(F)(F)c1ccccc1-c1nc(NCc2ccc(-c3ccc(Cl)cc3)cc2)c2ccccc2n1 | -17.9% (inactive) |
| COc1cccc(-c2csc3ncnc(Sc4nnnn4C)c23)c1 | 6.46% (inactive) |
| O=C(Nc1ccc(Cl)cc1)c1ccccc1NCc1ccncc1 | -2.27% (inactive) |
| Cc1cc2c(s1)c1cnn(Cc3cc(F)cc(F)c3)c(=O)c1n2C | 16.7% (inactive) |
| CCC(C(=O)NC(=O)NC(C)=O)c1ccccc1 (stereo not given) | 0.674% (inactive) |
| COC(=O)c1ccc(N2CCN(S(=O)(=O)c3ccc4c(c3)CC(=O)N4)CC2)cc1 | -13.9% (inactive) |
| CCCn1c(-c2ccc(F)cc2)nc2c(N3CCN(Cc4nc(OC)cc(OC)n4)CC3)nc(C)nc21 | -4.94% (inactive) |
| O=C(OCC#CCSc1nnc(-c2cccc3ccccc23)o1)c1sccc1Cl | 1.71% (inactive) |
| CC(=O)N[C@H](C(=O)N[C@@H](C)C(=O)N[C@H](C#N)CC(=O)O)C(C)C | 12.9% (inactive) |
| Cc1ccc(C(=O)Nc2ccccc2C(=O)Nc2nc(-c3ccccc3)cs2)cc1 | 11.7% (inactive) |
| COc1cccc(NC(=S)N2CCN(c3cc(Cl)cc(Cl)c3)CC2)n1 | -2.12% (inactive) |
| O=C(NC(c1ccco1)c1cc(Cl)c2cccnc2c1O)c1ccccc1 (stereo not given) | -10.3% (inactive) |
| CC1CCC2(C1)N=C(Nc1nc3ccccc3o1)NC1=C2C(=O)CCC1 (stereo not given) | -2.46% (inactive) |
| COc1cccc(C2c3c(ncn(-c4cccnc4)c3=N)Oc3ccc4ccccc4c32)c1 (stereo not given) | 1.79% (inactive) |
| O=C(OCC#CCSc1nnc(-c2cccc3ccccc23)s1)c1cccs1 | 9.45% (inactive) |
| COc1cccc(C2c3c(ncn(-c4cccc(Br)c4)c3=N)Oc3ccc4ccccc4c32)c1 (stereo not given) | 0.313% (inactive) |
| Cc1ccc(NS(=O)(=O)c2ccc3[nH]c(=O)[nH]c3c2)cc1C | 4.07% (inactive) |
| Oc1ccc(CNc2cccc(C(F)(F)F)c2)c2cccnc12 | -29.6% (inactive) |
| Cn1c2cc(C(=O)O)sc2c2cnn(Cc3ccccc3F)c(=O)c21 | -2.9% (inactive) |

| SMILES | activity change, negative = inhibition |
| --- | --- |
| Cc1cc(C)nc(NC(=S)N2CCN(c3ccc4occc4c3)CC2)c1 | 3.05% (inactive) |
| Nc1ccc(S(=O)(=O)N2CCN(S(=O)(=O)c3ccc4c(c3)OCCO4)CC2)cc1 | 7.79% (inactive) |
| Cc1cc(C)nc(NC(=S)N2CCN(c3ccc(Cl)cc3F)CC2)c1 | 11.6% (inactive) |
| Cc1cc(-c2nc(Nc3ccc(F)c(F)c3)c3ccccc3n2)ccn1 | 7.32% (inactive) |
| C[C@@H]1CN(S(=O)(=O)c2c(F)cccc2F)CCN1S(=O)(=O)c1ccc2c(c1)OCCO2 | 1.89% (inactive) |
| NC(=O)C1CCN(c2nc(-c3ccccc3Br)cs2)CC1 | 9.75% (inactive) |
| COc1cccc(C2=Nn3c(nnc3-c3cc(OC)ccc3OC)SC2)c1 | 11.6% (inactive) |
| COc1cccc(C2c3c(ncn(-c4cccc(F)c4)c3=N)Oc3ccc4ccccc4c32)c1 (stereo not given) | 12.9% (inactive) |
| CCOc1ccc(CNc2ccc(-c3nc4ccccc4[nH]3)cc2)cc1 | 3.34% (inactive) |
| Cc1cnc(-c2ccccc2C(C)C)nc1NCC1CCN(C2COC2)CC1 | -3.78% (inactive) |
| Cc1ccc(-c2csc(NC(=O)c3ccncc3NS(=O)(=O)c3ccc(C)cc3)n2)cc1 | 3.24% (inactive) |
| COCCN(CCOC)c1nc(C)nc2c1nc(-c1ccccc1)n2CCN(C)C | 7.64% (inactive) |
| COc1cccc(-c2ccc3ncnc(NCc4cccc(C)c4)c3c2)c1 | 6.62% (inactive) |
| N#CN1CCC(N[S+](=O)([O-])c2cccc(F)c2)CC1 | 8.23% (inactive) |
| COc1ccc(C2Nc3ccccc3C(=O)N2Cc2ccccc2)cc1Oc1ccc(NC(C)=O)cc1 (stereo not given) | -14.4% (inactive) |
| CC(=O)NC(c1ccco1)c1cc(Br)c2cccnc2c1O (stereo not given) | -4.47% (inactive) |
| FC(F)(F)c1ccccc1-c1nc(NCc2ccc(Cl)c(Cl)c2)c2ccccc2n1 | -20.8% (inactive) |
| O=C1CCCC2=C1C(c1cccc(Cl)c1)N=C(Nc1nc3ccccc3o1)N2 (stereo not given) | -3.33% (inactive) |
| Cc1ccc(S(=O)(=O)N2CCN(S(=O)(=O)c3ccc4c(c3)OCCO4)CC2)cc1 | 9.68% (inactive) |
| O=C(COC(=O)CNC(=O)C1CCCCC1)Nc1cc(C(F)(F)F)ccc1Cl | 16.1% (inactive) |

These molecules were tested against Retinaldehyde dehydrogenase 3 (Homo sapiens) (UniProt P47895) (assay: qHTS for Inhibitors of the Aldehyde Dehydrogenase Family (ALDH1A3) Primary screen (AID 2061315;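 note: plate controls were DMSO vehicle for no effect and reference inhibitor for full effect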)). Settings: ALDH inhibition qHTS; series mostly up to 56 µM; activity change, negative = inhibition: at the top concentration.

| SMILES | activity change, negative = inhibition |
| --- | --- |
| Cc1noc(C)c1-c1ccc2ncnc(NCc3ccc(-c4ccccc4)cc3)c2c1 | -1.7% (inactive) |
| FC(F)(F)c1ccccc1-c1nc(NCc2ccc(-c3ccc(Cl)cc3)cc2)c2ccccc2n1 | -5.1% (inactive) |
| COc1cccc(-c2csc3ncnc(Sc4nnnn4C)c23)c1 | 9.83% (inactive) |
| O=C(Nc1ccc(Cl)cc1)c1ccccc1NCc1ccncc1 | -8.32% (inactive) |
| Cc1cc2c(s1)c1cnn(Cc3cc(F)cc(F)c3)c(=O)c1n2C | -0.829% (inactive) |
| CCC(C(=O)NC(=O)NC(C)=O)c1ccccc1 (stereo not given) | -4.24% (inactive) |
| COC(=O)c1ccc(N2CCN(S(=O)(=O)c3ccc4c(c3)CC(=O)N4)CC2)cc1 | 16.1% (inactive) |
| CCCn1c(-c2ccc(F)cc2)nc2c(N3CCN(Cc4nc(OC)cc(OC)n4)CC3)nc(C)nc21 | -23% (inactive) |
| O=C(OCC#CCSc1nnc(-c2cccc3ccccc23)o1)c1sccc1Cl | -2.33% (inactive) |
| CC(=O)N[C@H](C(=O)N[C@@H](C)C(=O)N[C@H](C#N)CC(=O)O)C(C)C | 15.3% (inactive) |
| Cc1ccc(C(=O)Nc2ccccc2C(=O)Nc2nc(-c3ccccc3)cs2)cc1 | 6.93% (inactive) |
| COc1cccc(NC(=S)N2CCN(c3cc(Cl)cc(Cl)c3)CC2)n1 | 12% (inactive) |
| O=C(NC(c1ccco1)c1cc(Cl)c2cccnc2c1O)c1ccccc1 (stereo not given) | 7.5% (inactive) |
| CC1CCC2(C1)N=C(Nc1nc3ccccc3o1)NC1=C2C(=O)CCC1 (stereo not given) | 11.9% (inactive) |
| COc1cccc(C2c3c(ncn(-c4cccnc4)c3=N)Oc3ccc4ccccc4c32)c1 (stereo not given) | 0.421% (inactive) |
| O=C(OCC#CCSc1nnc(-c2cccc3ccccc23)s1)c1cccs1 | 27.8% (inactive) |
| COc1cccc(C2c3c(ncn(-c4cccc(Br)c4)c3=N)Oc3ccc4ccccc4c32)c1 (stereo not given) | 0.624% (inactive) |
| Cc1ccc(NS(=O)(=O)c2ccc3[nH]c(=O)[nH]c3c2)cc1C | 4.77% (inactive) |
| Oc1ccc(CNc2cccc(C(F)(F)F)c2)c2cccnc12 | -21.4% (inactive) |
| Cn1c2cc(C(=O)O)sc2c2cnn(Cc3ccccc3F)c(=O)c21 | -19.2% (inactive) |

| SMILES | activity change, negative = inhibition |
| --- | --- |
| Cc1cc(C)nc(NC(=S)N2CCN(c3ccc4occc4c3)CC2)c1 | 12.2% (inactive) |
| Nc1ccc(S(=O)(=O)N2CCN(S(=O)(=O)c3ccc4c(c3)OCCO4)CC2)cc1 | 14.9% (inactive) |
| Cc1cc(C)nc(NC(=S)N2CCN(c3ccc(Cl)cc3F)CC2)c1 | 25.8% (inactive) |
| Cc1cc(-c2nc(Nc3ccc(F)c(F)c3)c3ccccc3n2)ccn1 | -6.7% (inactive) |
| C[C@@H]1CN(S(=O)(=O)c2c(F)cccc2F)CCN1S(=O)(=O)c1ccc2c(c1)OCCO2 | -1.07% (inactive) |
| NC(=O)C1CCN(c2nc(-c3ccccc3Br)cs2)CC1 | -1.34% (inactive) |
| COc1cccc(C2=Nn3c(nnc3-c3cc(OC)ccc3OC)SC2)c1 | 18% (inactive) |
| COc1cccc(C2c3c(ncn(-c4cccc(F)c4)c3=N)Oc3ccc4ccccc4c32)c1 (stereo not given) | 8.86% (inactive) |
| CCOc1ccc(CNc2ccc(-c3nc4ccccc4[nH]3)cc2)cc1 | -11.4% (inactive) |
| Cc1cnc(-c2ccccc2C(C)C)nc1NCC1CCN(C2COC2)CC1 | -4.9% (inactive) |
| Cc1ccc(-c2csc(NC(=O)c3ccncc3NS(=O)(=O)c3ccc(C)cc3)n2)cc1 | 14.1% (inactive) |
| COCCN(CCOC)c1nc(C)nc2c1nc(-c1ccccc1)n2CCN(C)C | -4.99% (inactive) |
| COc1cccc(-c2ccc3ncnc(NCc4cccc(C)c4)c3c2)c1 | 2% (inactive) |
| N#CN1CCC(N[S+](=O)([O-])c2cccc(F)c2)CC1 | 6.01% (inactive) |
| COc1ccc(C2Nc3ccccc3C(=O)N2Cc2ccccc2)cc1Oc1ccc(NC(C)=O)cc1 (stereo not given) | -6.17% (inactive) |
| CC(=O)NC(c1ccco1)c1cc(Br)c2cccnc2c1O (stereo not given) | -21.4% (inactive) |
| FC(F)(F)c1ccccc1-c1nc(NCc2ccc(Cl)c(Cl)c2)c2ccccc2n1 | -4.91% (inactive) |
| O=C1CCCC2=C1C(c1cccc(Cl)c1)N=C(Nc1nc3ccccc3o1)N2 (stereo not given) | 14.2% (inactive) |
| Cc1ccc(S(=O)(=O)N2CCN(S(=O)(=O)c3ccc4c(c3)OCCO4)CC2)cc1 | -2.29% (inactive) |
| O=C(COC(=O)CNC(=O)C1CCCCC1)Nc1cc(C(F)(F)F)ccc1Cl | 13% (inactive) |
